# Experimental data taken from PubChem BioAssay (Tox21).
# Values without a mark were called inactive. Inconclusive results are not listed. Where a call stands in place of a potency, no number is given. Active and inactive are the calls of the source. Unless noted, calls come from the whole dose curve; as a rule, active = well fitted curve in the direction sought with a large enough effect in the repeat runs; inconclusive = weak or mixed curves; inactive = no such curve, though single readings can be large; an effect the other way counts as inactive or inconclusive.
# Experiments:
# [1] = qHTS assay to identify small molecule HDAC inhibitors - cell viability counter screen (AID 1259365); note: series mostly up to about 92 µM; nearly all actives have a fitted effect of over 50% in size
# Outline: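 Luminescence from CellTiter-Glo, developed 30min at room temperature, reports viability of wild-type HCT-116 cells treated 2hr with compounds at 37 C and 5% CO2 after overnight plating.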
# [2] = qHTS assay to identify small molecule agonists of the sonic hedgehog signaling (Shh) pathway - cell viability counter screen (AID 1259366); note: nearly all actives have a fitted effect of over 50% in size
# Outline: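 Cytotoxicity counter screen run in the same wells as the Shh reporter assay. NIH/3T3 cells carrying a Gli1 response element–driven luciferase were treated with DMSO-dissolved compounds for 24hr, and live-cell protease activity was measured with CellTiter-Fluor.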
# [3] = qHTS assay to identify small molecule antagonists of the sonic hedgehog signaling (Shh) pathway - cell viability counter screen (AID 1259367); note: nearly all actives have a fitted effect of over 55% in size
# Outline: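 Tox21 library chemicals were tested on a Gli1-Luc NIH/3T3 clone (2,000 cells/well) stimulated by conditioned medium; viability was quantified as fluorescence from CellTiter-Fluor reagent added at 23 hr.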
# [4] = qHTS assay to identify small molecule agonists of the sonic hedgehog signaling (Shh) pathway (AID 1259368; calls by dose curve;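 note: NIH/3T3-derived 3T3Gli1-Luc cells carrying a stable Gli1-driven firefly luciferase reporter; series mostly up to about 92 µM; nearly all actives have a fitted effect of over 15% in size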)
# Outline: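 Following a 24 hr incubation with DMSO-dissolved compounds at 37 C, 5% CO2, Gli1-Luc NIH/3T3-derived cells received luciferase reagent for 30 min at room temperature prior to luminescence measurement.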
# [5] = qHTS assay to identify small molecule antagonists of the sonic hedgehog signaling (Shh) pathway (AID 1259369; calls by dose curve; note: nearly all actives have a fitted effect of over 45% in size)
# Outline: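 Read-out is luminescence from a firefly luciferase gene controlled by the Gli1 response element, in 3T3Gli1-Luc cells pre-incubated 4hr then exposed to compounds and conditioned medium for 24hr.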
# [6] = qHTS assay to identify small molecule agonists of the androgen receptor (AR) signaling pathway in the presence of an antagonist - cell viability counter screen (AID 1259379);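 note: MDA-kb2 human breast cancer cells carrying an MMTV luciferase reporter; series mostly up to about 92 µM; nearly all actives have a fitted effect of over 25% in size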
# Outline: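 Each compound was tested at 15 concentrations on MDA-kb2 cells in the presence of 3.0uM nilutamide. Viability was measured by CellTiter-Fluor fluorescence after a 16 hr incubation at 37C in a CO2-free atmosphere.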
# [7] = qHTS assay to identify small molecule agonists of the estrogen receptor beta (ER-beta) signaling pathway - cell viability counter screen (AID 1259380); note: nearly all actives have a fitted effect of over 30% in size
# Outline: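 Compounds dissolved in DMSO were pin-transferred onto ER-beta-UAS-bla HEK293T cells that had settled 6 hr, and exposure ran 16 hr at 37C. Following the reporter read, CellTiter-Glo luminescence after 30 min at room temperature indicated cytotoxicity.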
# [8] = qHTS assay to identify small molecule antagonists of the estrogen receptor beta (ER-beta) signaling pathway - cell viability counter screen (AID 1259382); note: series mostly up to about 92 µM; nearly all actives have a fitted effect of over 55% in size
# Outline: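 CellTiter-Glo ATP luminescence measured after the LiveBLAzer read in the same wells; ER-beta-UAS-bla HEK293T cells, 16 hr compound treatment with 1nM 17-beta-estradiol agonist at 37C, 5% CO2.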
# [9] = molecular target: Estrogen receptor (Homo sapiens) (UniProt P03372); assay: qHTS assay to identify small molecule agonists of the estrogen receptor alpha (ER-alpha) signaling pathway in the presence of an antagonist (AID 1259383; calls by dose curve; note: nearly all actives have a fitted effect of over 15% in size; note: potency is the fitted concentration of half-maximal effect; for activation: top concentration of the series differs between compounds)
# Outline: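 Luminescent ERE-luciferase reporter, VM7Luc4E2 cells (endogenous ER-alpha); 10.0nM ICI-182,780 final; 15-point compound titration; 22hr at 37C; ONE-Glo, 30min RT.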
# [10] = qHTS assay to identify small molecule agonists or antagonists of the thyroid stimulating hormone receptor (TSHR) signaling pathway - wild type cell line counter screen (AID 1259384; calls by dose curve)
# Outline: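 Wild-type Hek293 cells, 800/well, 18 h at 37C, then compound with Ro20-1724 for 30 min RT. cAMP by HTRF (cAMP-d2/anti-cAMP cryptate), 1 h RT, fluorescence read. 15 concentrations, triplicates.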
# [11] = molecular target: Thyrotropin receptor (Homo sapiens) (UniProt P16473); assay: qHTS assay to identify small molecule antagonists of the thyroid stimulating hormone receptor (TSHR) signaling pathway (AID 1259385; calls by dose curve; note: nearly all actives have a fitted effect of over 20% in size)
# Outline: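 TSHR-HEK293 cells (800/well) plated 18 h, then compounds with Ro20-1724 and TSH at 1.5 ng/mL final, 30 min at room temperature. cAMP quantified by HTRF (cAMP-d2/anti-cAMP-cryptate, 1 h); 15 concentrations in triplicate.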
# [12] = qHTS assay to identify small molecule agonists of the estrogen receptor alpha (ER-alpha) signaling pathway in the presence of an antagonist - cell viability counter screen (AID 1259386);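 note: series mostly up to about 92 µM; cells exposed to compounds for 22 h at 37 °C before the viability read; nearly all actives have a fitted effect of over 30% in size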
# Outline: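 Using estrogen-depleted VM7Luc4E2 cells, the 15-concentration compound series was applied together with 10.0nM ICI-182,780 and incubated 22hr at 37C/5% CO2. Cell viability was then scored by CellTiter-Fluor.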
# [13] = molecular target: Progesterone receptor (Homo sapiens) (UniProt P06401); assay: qHTS assay to identify small molecule agonists of the progesterone receptor (PR) signaling pathway (AID 1346784; calls by dose curve; note: nearly all actives have a fitted effect of over 30% in size)
# Outline: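 Beta-lactamase reporter read-out: after 16 hr compound treatment at 37C and a further 2 hr at room temperature with LiveBLAzer B/G FRET substrate, fluorescence was measured in PR-UAS-bla HEK 293T cells grown in 2% charcoal-stripped serum.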
# [14] = molecular target: Progesterone receptor (Homo sapiens) (UniProt P06401); assay: qHTS assay to identify small molecule antagonists of the progesterone receptor (PR) signaling pathway (AID 1346795; active = well fitted inhibition curve with a large enough effect in the signal ratio in the repeat runs, not every such curve was filed as active; the % refers to the signal ratio)
# Outline: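 Read-out is fluorescence from the LiveBLAzer B/G FRET substrate, cleaved by a UAS-controlled beta-lactamase in PR-UAS-bla HEK293T cells after 16 hr exposure to compound plus 1 nM promegestone (final), followed by 2 hr at room temperature.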
# [15] = qHTS assay to identify small molecule agonists of the progesterone receptor (PR) signaling pathway - cell viability counter screen (AID 1346799; calls by dose curve; note: nearly all actives have a fitted effect of over 45% in size)
# Outline: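 Luminescence from CellTiter-Glo, added after the beta-lactamase FRET read in the same wells, gave cytotoxicity in PR-UAS-bla HEK293T cells treated with compounds for 16 hr at 37C.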
# [16] = qHTS assay to identify small molecule antagonists of the TGF-beta/Smad signaling pathway - cell viability counter screen (AID 1346824); note: nearly all actives have a fitted effect of over 50% in size
# Outline: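 SBE-bla HEK 293T cells, incubated overnight, then compound plus 0.25 ng/mL TGF-beta1 (stock added) for 5 hr at 37 C. Viability was read in the same wells by CellTiter-Glo luminescence after 30 min at room temperature.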
# [17] = molecular target: Estrogen receptor beta (Homo sapiens) (UniProt Q92731); assay: qHTS assay to identify small molecule agonists of the estrogen receptor beta (ER-beta) signaling pathway (AID 1259377; active = well fitted activation curve with a large enough effect in the signal ratio in the repeat runs, not every such curve was filed as active; the % refers to the signal ratio)
# Outline: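 HEK293T ER-beta-UAS-bla; 2% charcoal-stripped FBS; cells pre-incubated 6 hr, compound 16 hr, 37C/5% CO2; LiveBLAzer B/G FRET substrate 2 h RT; fluorescence intensity read.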
# [18] = molecular target: Estrogen receptor beta (Homo sapiens) (UniProt Q92731); assay: qHTS assay to identify small molecule antagonists of the estrogen receptor beta (ER-beta) signaling pathway (AID 1259378; active = well fitted inhibition curve with a large enough effect in the signal ratio in the repeat runs, not every such curve was filed as active; the % refers to the signal ratio)
# Outline: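 ER-beta-UAS-bla HEK293T cells in 2% charcoal-stripped FBS medium treated with compound plus 1nM final 17-beta-estradiol for 16 hr at 37C. Beta-lactamase reporter read by FRET substrate fluorescence after 2 hours at room temperature.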
# [19] = qHTS assay to identify small molecule antagonists of the progesterone receptor (PR) signaling pathway - cell viability counter screen (AID 1346798);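 note: HEK293T PR-UAS-bla cells stimulated with the agonist R5020; series mostly up to about 92 µM; nearly all actives have a fitted effect of over 50% in size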
# Outline: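 HEK293T PR-UAS-bla, 2% charcoal-stripped FBS; 4 hr pre-plate; cpd + R5020, 16 h 37C; LiveBLAzer read first; then CellTiter-Glo 30 min RT, luminescence.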
# Thyrotropin receptor (Homo sapiens), sequence (P16473 whole entry, looked up): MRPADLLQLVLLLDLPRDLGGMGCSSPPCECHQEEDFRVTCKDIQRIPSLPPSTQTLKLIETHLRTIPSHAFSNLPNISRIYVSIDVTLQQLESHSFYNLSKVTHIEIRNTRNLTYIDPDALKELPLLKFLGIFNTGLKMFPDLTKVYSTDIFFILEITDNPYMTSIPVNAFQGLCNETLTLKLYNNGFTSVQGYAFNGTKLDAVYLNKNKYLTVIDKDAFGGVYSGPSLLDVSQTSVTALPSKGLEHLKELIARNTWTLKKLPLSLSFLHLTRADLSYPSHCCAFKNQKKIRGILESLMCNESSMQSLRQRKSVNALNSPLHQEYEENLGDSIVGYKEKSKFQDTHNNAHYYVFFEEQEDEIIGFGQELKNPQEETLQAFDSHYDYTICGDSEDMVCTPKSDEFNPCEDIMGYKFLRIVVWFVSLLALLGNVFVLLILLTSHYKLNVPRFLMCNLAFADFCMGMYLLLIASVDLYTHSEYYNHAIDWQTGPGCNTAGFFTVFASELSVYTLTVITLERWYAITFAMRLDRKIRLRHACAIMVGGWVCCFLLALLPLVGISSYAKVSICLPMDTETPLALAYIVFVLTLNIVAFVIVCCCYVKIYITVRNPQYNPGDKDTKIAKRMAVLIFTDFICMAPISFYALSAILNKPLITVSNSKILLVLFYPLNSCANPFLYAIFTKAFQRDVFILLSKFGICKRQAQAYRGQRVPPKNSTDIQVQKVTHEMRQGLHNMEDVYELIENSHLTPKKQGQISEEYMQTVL
# Estrogen receptor (Homo sapiens), sequence (P03372 whole entry, looked up): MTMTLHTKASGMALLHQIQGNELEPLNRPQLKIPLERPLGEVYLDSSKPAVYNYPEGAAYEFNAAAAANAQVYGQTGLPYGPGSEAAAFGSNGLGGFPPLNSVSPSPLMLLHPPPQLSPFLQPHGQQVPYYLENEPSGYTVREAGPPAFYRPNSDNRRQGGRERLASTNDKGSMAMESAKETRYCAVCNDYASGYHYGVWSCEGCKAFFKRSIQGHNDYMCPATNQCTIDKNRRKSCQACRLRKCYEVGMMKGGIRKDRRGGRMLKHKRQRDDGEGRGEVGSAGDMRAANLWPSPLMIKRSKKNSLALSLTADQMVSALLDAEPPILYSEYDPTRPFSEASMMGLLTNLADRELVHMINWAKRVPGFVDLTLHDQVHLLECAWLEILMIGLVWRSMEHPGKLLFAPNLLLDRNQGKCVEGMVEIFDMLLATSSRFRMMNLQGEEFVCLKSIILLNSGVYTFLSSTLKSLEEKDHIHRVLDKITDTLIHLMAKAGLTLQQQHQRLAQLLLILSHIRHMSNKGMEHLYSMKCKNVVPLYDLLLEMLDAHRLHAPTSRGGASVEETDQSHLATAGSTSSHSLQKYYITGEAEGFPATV
# Progesterone receptor (Homo sapiens), sequence (P06401 whole entry, looked up): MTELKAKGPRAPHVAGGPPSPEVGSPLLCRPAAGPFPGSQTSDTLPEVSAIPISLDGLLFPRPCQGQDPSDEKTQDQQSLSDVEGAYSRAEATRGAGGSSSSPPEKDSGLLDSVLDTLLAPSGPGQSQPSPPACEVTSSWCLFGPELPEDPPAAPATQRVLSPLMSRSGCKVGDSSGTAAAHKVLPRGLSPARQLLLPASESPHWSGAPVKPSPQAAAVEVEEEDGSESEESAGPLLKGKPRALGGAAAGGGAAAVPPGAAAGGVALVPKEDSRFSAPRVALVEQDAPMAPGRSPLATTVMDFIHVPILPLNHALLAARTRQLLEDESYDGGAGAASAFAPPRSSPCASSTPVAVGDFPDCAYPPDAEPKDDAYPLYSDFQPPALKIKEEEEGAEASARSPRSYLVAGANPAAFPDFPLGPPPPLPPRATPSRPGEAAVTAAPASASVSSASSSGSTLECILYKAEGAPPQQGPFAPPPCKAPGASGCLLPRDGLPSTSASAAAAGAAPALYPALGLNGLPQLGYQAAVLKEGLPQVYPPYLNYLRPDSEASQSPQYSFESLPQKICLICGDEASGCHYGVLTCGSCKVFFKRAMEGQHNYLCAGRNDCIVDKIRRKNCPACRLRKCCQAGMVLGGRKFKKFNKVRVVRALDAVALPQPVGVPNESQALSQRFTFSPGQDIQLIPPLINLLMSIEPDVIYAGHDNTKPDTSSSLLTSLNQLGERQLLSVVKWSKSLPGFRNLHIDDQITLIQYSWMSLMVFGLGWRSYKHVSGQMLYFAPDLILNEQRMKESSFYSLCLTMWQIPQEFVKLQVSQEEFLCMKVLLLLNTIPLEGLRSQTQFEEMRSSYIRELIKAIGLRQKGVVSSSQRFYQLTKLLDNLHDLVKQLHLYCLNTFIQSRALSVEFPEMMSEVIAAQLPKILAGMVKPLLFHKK
# Estrogen receptor beta (Homo sapiens), sequence (Q92731 whole entry, looked up): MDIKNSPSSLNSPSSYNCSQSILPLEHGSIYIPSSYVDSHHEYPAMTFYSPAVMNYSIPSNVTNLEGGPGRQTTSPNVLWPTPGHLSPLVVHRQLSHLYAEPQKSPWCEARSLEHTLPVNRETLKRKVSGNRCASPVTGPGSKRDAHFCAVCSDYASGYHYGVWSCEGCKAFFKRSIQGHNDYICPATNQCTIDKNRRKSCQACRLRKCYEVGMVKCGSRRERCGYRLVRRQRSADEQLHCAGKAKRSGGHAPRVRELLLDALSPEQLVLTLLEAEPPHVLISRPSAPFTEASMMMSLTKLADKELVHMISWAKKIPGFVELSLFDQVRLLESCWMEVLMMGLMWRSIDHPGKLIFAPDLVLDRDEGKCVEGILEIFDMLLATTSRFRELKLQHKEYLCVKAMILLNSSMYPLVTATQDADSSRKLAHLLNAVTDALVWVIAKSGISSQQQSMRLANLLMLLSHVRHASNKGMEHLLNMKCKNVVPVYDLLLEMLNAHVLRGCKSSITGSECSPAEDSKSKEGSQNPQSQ
SMILES,outcome [1],outcome [2],outcome [3],outcome [4],Potency [5],outcome [6],outcome [7],outcome [8],Potency [9],outcome [10],outcome [11],outcome [12],Potency [13],Potency [14],outcome [15],outcome [16],Potency [17],Potency [18],outcome [19]
NCCOCCN,inactive,inactive,inactive,inactive,inactive,inactive,inactive,inactive,inactive,inactive,inactive,inactive,inactive,inactive,inactive,inactive,,,
Cc1ccc2c(c1)C(=O)c1ccccc1C2=O,inactive,inactive,inactive,inactive,inactive,inactive,,inactive,3.84 µM (active),inactive,inactive,inactive,inactive,inactive,,inactive,,,
C[Si]1(C)O[Si](C)(C)O[Si](C)(C)O[Si](C)(C)O[Si](C)(C)O1,inactive,inactive,inactive,inactive,inactive,inactive,inactive,inactive,,inactive,inactive,inactive,inactive,,inactive,inactive,,,
C=C(C)[C@@H]1CC=C(C)CC1,inactive,inactive,inactive,inactive,inactive,inactive,inactive,,inactive,,,inactive,inactive,inactive,inactive,inactive,,,
CC(C)CCOC(=O)c1ccccc1,inactive,inactive,inactive,inactive,inactive,inactive,inactive,inactive,,inactive,inactive,,inactive,inactive,inactive,inactive,,,
CCCCOC(=O)[C@H](C)O,inactive,inactive,inactive,inactive,,inactive,inactive,inactive,,inactive,inactive,,inactive,inactive,inactive,inactive,,,
O=Cc1ccccc1Cl,inactive,inactive,inactive,inactive,,inactive,inactive,,,,,inactive,inactive,inactive,inactive,inactive,inactive,inactive,inactive
